# ChEMBL document CHEMBL3988442, “University of Dundee, Small-Polar-MMV Screening Library” (2021)
# For some assays here: Entries with a potency or affinity are not part of this list.
# Legend:
# Design in all cases: scale not given: direction of the effect not stated beside the values
# [1] = target: Protein translocase subunit SecA (Escherichia coli (strain K12)) (UniProt P10408); test: Assay to Identify E. coli SecA ATPase Inhibitors; assay type: functional; conditions: 30 µM
# [2] = target: T1, Ubiquitin-activating enzyme e1, putative (Leishmania donovani (strain BPK282A1)) (UniProt E9BSI1); test: Leishmania donovani Ubiquitin Activating Enzyme (LdE1); assay type: functional; conditions: 30 µM
# T1 sequence (whole entry): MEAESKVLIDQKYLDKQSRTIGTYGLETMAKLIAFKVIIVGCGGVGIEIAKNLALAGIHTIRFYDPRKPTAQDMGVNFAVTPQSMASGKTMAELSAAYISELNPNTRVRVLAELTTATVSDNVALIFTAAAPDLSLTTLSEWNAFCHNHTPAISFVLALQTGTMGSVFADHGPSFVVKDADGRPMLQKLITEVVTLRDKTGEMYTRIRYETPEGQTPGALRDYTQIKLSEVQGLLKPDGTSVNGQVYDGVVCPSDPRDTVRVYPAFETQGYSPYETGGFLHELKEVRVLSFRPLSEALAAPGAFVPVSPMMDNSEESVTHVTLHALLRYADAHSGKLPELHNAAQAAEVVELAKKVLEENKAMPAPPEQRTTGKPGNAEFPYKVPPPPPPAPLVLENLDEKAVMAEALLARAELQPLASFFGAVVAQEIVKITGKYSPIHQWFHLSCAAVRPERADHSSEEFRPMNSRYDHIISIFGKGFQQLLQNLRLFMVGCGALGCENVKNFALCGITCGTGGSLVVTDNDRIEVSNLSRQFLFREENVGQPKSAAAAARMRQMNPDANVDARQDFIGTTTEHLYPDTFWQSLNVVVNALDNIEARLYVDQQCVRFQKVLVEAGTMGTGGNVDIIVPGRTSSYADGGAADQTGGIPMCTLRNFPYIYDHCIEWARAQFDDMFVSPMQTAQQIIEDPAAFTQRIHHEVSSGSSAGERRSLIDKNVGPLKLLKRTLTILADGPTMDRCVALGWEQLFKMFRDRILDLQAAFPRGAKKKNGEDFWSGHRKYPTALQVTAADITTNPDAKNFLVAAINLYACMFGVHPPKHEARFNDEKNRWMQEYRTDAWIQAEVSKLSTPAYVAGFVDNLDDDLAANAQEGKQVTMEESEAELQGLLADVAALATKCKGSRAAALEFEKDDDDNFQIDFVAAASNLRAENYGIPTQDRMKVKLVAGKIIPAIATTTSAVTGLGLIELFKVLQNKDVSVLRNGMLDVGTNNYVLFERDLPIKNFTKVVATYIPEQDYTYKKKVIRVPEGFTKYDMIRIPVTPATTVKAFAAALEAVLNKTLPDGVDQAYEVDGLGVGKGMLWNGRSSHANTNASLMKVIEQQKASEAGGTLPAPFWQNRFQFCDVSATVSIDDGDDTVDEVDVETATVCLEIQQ
# [3] = target: AMP-activated protein kinase, AMPK (Homo sapiens) (UniProt P54646+O43741+P54619+Q9UGJ0+Q9Y478+Q13131+Q9UGI9); test: AMP-dependent Kinase enzyme assay. An in vitro enzyme assay that detects ADP turnover that is directly proportional to AMPK activity. This uses naive AMPK that is activated during the assay with MK-8722; assay type: functional; conditions: 30 µM
# [4] = target: Sialic acid-binding Ig-like lectin 9 (Homo sapiens) (UniProt Q9Y336); test: Hs-Siglec9 ALPHAscreen SOP 20170721; conditions: 10 µM
# Trypanosoma cruzi = test: Trypanosoma cruzi phosphomannomutase and mannose-1-phosphate guanylyltransferase assay; assay type: functional; conditions: 10 µM
# [5] = target: T2, Arginase-2, mitochondrial (Homo sapiens) (UniProt P78540); test: in vitro enzyme assay to detect the production of urea directly proportional to the activity of Arginase II; assay type: functional; conditions: 33.3 µM; further: in the data most compounds retested in dose-response had high values
# T2 sequence (whole entry): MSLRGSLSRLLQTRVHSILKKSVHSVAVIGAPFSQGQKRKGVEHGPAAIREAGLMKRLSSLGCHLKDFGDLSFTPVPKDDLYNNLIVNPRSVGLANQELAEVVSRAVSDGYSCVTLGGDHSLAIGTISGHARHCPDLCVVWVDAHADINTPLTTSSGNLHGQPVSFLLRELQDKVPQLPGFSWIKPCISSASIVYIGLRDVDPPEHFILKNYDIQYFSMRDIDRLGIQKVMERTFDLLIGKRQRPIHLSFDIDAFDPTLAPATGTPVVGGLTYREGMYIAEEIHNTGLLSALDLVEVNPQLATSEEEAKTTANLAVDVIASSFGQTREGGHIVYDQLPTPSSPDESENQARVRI
# [6] = target: T3, Proteasome subunit beta (Trypanosoma cruzi) (UniProt O96673); test: Trypanosoma cruzi proteasome chymotrypsin-like activity (TcProtChymo) assay.; further: in the data most compounds retested in dose-response had high values; assay type: functional; conditions: 9.37 µM
# T3 sequence (whole entry): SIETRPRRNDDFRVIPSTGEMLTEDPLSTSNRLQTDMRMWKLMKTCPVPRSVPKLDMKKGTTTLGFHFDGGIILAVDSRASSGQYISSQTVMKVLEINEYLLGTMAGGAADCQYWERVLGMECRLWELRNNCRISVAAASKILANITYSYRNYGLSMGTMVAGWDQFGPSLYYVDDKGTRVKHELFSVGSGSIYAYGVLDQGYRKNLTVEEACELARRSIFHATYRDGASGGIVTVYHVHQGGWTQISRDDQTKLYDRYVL
# Homo sapiens = species on record: Homo sapiens; test: To identify inhibition of the IFN signalling (Jak-Stat) pathway via expression of an eGFP reporter gene under the control of an IFN-stimulated response element (ISRE) containing MxA promoter.; assay type: functional; conditions: 30 µM
# [7] = target: T4, Tyrosyl-tRNA synthetase, putative (Trypanosoma cruzi (strain CL Brener)) (UniProt Q4DSP6); test: Trypanosoma cruzi tyrosyl tRNA synthetase (TcYRS) _High Tyrosine SOP; assay type: functional; conditions: 30 µM; further: in the data most compounds retested in dose-response had high values
# T4 sequence (whole entry): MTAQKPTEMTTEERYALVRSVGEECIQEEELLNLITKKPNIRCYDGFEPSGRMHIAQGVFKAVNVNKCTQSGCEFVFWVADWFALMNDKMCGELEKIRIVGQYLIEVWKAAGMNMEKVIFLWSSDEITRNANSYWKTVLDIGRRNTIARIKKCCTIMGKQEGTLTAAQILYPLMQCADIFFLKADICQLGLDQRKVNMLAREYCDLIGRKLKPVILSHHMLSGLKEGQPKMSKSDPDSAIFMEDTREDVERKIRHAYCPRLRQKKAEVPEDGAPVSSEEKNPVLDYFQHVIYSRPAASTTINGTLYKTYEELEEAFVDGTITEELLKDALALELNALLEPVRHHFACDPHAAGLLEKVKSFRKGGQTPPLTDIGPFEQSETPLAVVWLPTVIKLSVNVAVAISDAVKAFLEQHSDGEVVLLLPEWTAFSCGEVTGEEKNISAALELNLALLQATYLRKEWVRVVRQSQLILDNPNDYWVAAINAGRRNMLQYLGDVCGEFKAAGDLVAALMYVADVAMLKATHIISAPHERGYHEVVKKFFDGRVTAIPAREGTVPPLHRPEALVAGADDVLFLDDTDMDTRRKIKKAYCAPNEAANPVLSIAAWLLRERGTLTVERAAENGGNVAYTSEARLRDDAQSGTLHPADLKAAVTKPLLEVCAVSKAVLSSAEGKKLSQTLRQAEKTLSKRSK
# [8] = target: T4, Tyrosyl-tRNA synthetase, putative (Trypanosoma cruzi (strain CL Brener)); test: Trypanosoma cruzi tyrosyl tRNA synthetase (TcYRS) SOP; assay type: functional; conditions: 30 µM
# [9] = target: Chromo domain-containing protein 1 (Saccharomyces cerevisiae (strain ATCC 204508 / S288c) (Baker's yeast)) (UniProt P32657); test: ScCHD-1 Enzyme Inhibition Assay; assay type: functional; conditions: 30 µM; further: in the data most compounds retested in dose-response had high values
# Chain of Chromo domain-containing protein 1 (Saccharomyces cerevisiae (strain ATCC 204508 / S288c) (Baker's yeast)) (P32657 whole entry, the tested form may be a part): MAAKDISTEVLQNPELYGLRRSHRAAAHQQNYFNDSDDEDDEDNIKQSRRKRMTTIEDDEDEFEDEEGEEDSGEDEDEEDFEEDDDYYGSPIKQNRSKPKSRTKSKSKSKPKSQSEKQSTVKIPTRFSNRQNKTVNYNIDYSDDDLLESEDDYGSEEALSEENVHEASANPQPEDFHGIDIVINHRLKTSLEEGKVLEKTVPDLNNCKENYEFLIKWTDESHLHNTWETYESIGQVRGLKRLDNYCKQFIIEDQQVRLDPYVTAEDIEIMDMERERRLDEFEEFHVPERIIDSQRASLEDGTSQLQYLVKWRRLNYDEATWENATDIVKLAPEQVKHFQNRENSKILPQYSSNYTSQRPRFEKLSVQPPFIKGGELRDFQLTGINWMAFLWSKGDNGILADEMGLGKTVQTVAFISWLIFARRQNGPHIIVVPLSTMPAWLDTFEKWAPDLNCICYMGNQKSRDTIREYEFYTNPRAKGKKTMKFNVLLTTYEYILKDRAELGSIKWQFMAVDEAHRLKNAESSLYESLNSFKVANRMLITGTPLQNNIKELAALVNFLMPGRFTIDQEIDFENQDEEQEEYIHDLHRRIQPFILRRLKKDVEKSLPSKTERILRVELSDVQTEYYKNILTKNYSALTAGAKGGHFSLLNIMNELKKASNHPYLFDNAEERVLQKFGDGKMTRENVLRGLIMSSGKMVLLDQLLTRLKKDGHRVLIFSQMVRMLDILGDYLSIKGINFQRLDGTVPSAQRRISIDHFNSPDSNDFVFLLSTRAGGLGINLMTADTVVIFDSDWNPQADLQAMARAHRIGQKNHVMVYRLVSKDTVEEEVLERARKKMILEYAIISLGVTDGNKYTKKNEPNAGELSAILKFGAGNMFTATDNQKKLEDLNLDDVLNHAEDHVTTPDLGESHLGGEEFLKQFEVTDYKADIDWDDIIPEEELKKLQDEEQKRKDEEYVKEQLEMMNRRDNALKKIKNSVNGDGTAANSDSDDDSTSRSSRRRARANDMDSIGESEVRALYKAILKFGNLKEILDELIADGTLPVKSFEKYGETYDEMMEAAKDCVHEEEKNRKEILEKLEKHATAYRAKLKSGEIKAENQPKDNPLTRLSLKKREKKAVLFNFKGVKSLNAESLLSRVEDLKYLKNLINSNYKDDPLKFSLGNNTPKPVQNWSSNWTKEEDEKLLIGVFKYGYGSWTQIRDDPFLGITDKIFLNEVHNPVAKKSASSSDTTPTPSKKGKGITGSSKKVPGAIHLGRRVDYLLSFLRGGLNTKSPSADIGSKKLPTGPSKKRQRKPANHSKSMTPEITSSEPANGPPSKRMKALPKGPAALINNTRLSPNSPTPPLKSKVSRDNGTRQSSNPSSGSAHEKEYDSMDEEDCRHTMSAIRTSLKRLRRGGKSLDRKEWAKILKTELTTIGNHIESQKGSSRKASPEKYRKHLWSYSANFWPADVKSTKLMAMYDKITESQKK
# Chain of Protein translocase subunit SecA (Escherichia coli (strain K12)) (P10408 whole entry): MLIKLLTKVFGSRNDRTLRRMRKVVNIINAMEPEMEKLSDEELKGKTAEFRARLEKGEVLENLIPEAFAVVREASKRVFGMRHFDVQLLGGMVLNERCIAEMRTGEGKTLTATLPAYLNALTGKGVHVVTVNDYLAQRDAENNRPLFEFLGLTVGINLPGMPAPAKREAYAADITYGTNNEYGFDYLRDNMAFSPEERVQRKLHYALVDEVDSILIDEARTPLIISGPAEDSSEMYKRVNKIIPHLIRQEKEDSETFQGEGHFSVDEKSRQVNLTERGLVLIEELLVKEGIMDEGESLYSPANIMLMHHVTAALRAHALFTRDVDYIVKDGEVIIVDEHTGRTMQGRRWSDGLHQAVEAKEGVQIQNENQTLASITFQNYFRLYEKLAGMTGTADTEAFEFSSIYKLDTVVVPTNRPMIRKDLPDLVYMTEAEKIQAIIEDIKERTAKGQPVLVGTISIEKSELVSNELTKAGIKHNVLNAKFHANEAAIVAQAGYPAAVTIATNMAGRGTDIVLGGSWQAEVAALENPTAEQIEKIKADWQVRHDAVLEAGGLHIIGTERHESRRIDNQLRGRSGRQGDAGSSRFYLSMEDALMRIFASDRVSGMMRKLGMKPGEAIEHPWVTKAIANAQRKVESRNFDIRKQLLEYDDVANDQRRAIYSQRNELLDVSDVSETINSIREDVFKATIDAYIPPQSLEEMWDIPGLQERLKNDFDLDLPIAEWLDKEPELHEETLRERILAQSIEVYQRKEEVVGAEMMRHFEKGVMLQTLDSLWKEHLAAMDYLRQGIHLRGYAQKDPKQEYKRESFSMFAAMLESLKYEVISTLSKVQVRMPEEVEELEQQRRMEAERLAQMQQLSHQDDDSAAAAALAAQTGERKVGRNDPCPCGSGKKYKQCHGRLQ
# Chain of Sialic acid-binding Ig-like lectin 9 (Homo sapiens) (Q9Y336 whole entry): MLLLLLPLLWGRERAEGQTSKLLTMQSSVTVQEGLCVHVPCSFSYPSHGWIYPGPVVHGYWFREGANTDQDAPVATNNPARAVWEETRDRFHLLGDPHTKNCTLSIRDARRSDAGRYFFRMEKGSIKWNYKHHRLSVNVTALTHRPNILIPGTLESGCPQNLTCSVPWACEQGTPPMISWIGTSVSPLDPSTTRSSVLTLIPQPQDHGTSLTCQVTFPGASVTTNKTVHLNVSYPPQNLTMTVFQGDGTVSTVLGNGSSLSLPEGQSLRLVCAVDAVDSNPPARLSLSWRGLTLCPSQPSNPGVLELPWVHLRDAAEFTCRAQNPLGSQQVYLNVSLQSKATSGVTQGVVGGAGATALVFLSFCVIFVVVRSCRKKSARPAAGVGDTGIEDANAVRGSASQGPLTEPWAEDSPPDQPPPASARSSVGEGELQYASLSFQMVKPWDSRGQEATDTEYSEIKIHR
SMILES,Percent Effect [1] [%],Percent Effect [2] [%],Percent Effect [3] [%],Percent Effect [4] [%],Percent Effect (Trypanosoma cruzi) [%],Percent Effect [5] [%],Percent Effect [6] [%],Percent Effect (Homo sapiens) [%],Percent Effect [7] [%],Percent Effect [8] [%],Percent Effect [9] [%]
c1nc(COCC2CC2)c2n1CCCN(CC1CC1)C2,-8.2,-2.67,1.44,3.77,-2.12,-22.4,-0.513,-0.93,-1.04,0,0.35
COc1ccc(NC(C)=O)c(N2CCN(C(C)=O)CC2)n1,-3.73,-2.7,-14.1,-3.66,-3.32,0,7.35,-1.36,7.92,8.54,15.3
Cc1cc(C2CCCN2CC(=O)N(CCC#N)c2ccccc2F)on1 (stereo unspecified),-2.04,10.8,-3.15,8.81,4.18,-4.99,19.4,8.68,3.96,23.2,-6.79
Cc1nc(CC(=O)N2CCCCC2c2ccn3ccnc3n2)cs1 (stereo unspecified),-1.88,-4.05,11.6,4.95,-1.78,-3.02,12.6,7.12,-1.07,1.3,-15.1
Cc1cc(CN(C)C(=O)NC2CCCN(c3ncccn3)C2)no1 (stereo unspecified),-1.33,5.26,1.46,4.34,3.01,-1.92,2.34,-2.99,9.31,21.9,-10.3
CNC(=O)Cn1cc(C#N)c(=O)c2cc(Br)ccc21,-5.47,13.3,-4.43,16.9,7.3,7.29,15.2,9.36,3.83,13.6,38.7
Cc1nn(C)c2c(NCc3ccccc3F)nc(C3CC3)nc12,-4.24,13,15.3,12.8,9.14,-63.5,20.6,38.1,-3.23,13.6,-3.61
Cc1ccnc(OCC(=O)N2CCC(C(N)=O)CC2)n1,-3.87,21.9,0.564,12.6,1.37,5,11.4,7.23,6.45,15,-7.43
O=C1CC(c2cccnc2)C2(CCN(C(=O)c3ccncc3)CC2)N1 (stereo unspecified),-4.11,10.8,2.03,-3.18,3.81,-4.78,17.9,-0.901,4.32,15.4,1.46
CC(C)(C)NC(=O)C1CSCN1S(=O)(=O)c1ccc(F)cc1 (stereo unspecified),-1.95,6.33,3.86,-0.312,-4,-4.52,15.4,21.8,7.29,20.2,-14.6
Cc1[nH]c(=O)[nH]c(=O)c1CN1CCCC(CCc2ccccc2)C1 (stereo unspecified),-1.15,2.7,-3.11,8.59,-5.02,0.952,18.1,-0.602,4.76,17.1,-3.68
COc1cccc(-c2nccnc2C2CCN(C(C)=O)CC2)c1,-1.31,9.46,8.79,-0.0533,-0.593,1.16,15.1,-0.133,3.23,14.3,-14.9
CCN(Cc1ccc2c(c1)OCCO2)S(=O)(=O)N(C)C(C)C,-5.7,7.79,3.89,16,5.99,0.356,3.38,9.12,0,14.6,-6.79
Cc1noc(C2CCCN(C(=O)c3ccc(Br)cc3F)C2)n1 (stereo unspecified),-5.32,10.4,2.06,2.58,6.95,2.74,6.87,-5.04,1.91,18.8,-19.5
Cc1cc(C)c(OCC(=O)NS(=O)(=O)c2cccnc2)c(C)c1,-3.5,21.1,-5.54,1.96,3.95,-0.766,16,6.77,10.3,24.4,-14
Cc1cc2n(n1)CC(CNCc1ccc(-n3cccn3)nc1)CN2 (stereo unspecified),-1.63,5.26,-8.03,8.37,13.2,-0.766,7.69,1.93,11.3,21.9,-9.89
